# Read-outs that look alike come from different tables or passages of the source.
# Key:
# Design in all cases: species or system human, MV4-11 + K-562 + COLO205 + SK-N-BE2 + OVCAR-8
# CDK2 = settings: read-out: apparent Kd, n = 1
# CDK9 = settings: read-out: apparent Kd, compound concentrations: 100 nM and 1000 nM (sheet 'Samples'), n = 1
# EPHA1 = settings: read-out: apparent Kd, compound concentrations: 100 nM and 1000 nM (sheet 'Samples'), n = 1
# MTOR = settings: read-out: apparent Kd; compound concentrations: 100 nM and 1000 nM (sheet 'Samples'), CATDS: 6.0851943016667201E-2; n = 1
# PIK3CG = settings: read-out: apparent Kd; compound concentrations: 100 nM and 1000 nM (sheet 'Samples'), CATDS: 3.56480592193908E-2; n = 1
# ROCK1 = settings: read-out: apparent Kd, n = 1
# CDC42BPA = settings: read-out: apparent Kd, n = 1
# PKN2 = settings: read-out: apparent Kd, n = 1
# PRKG1 = settings: read-out: apparent Kd, n = 1
# PDGFRB = settings: read-out: apparent Kd, compound concentrations: 100 nM and 1000 nM (sheet 'Samples'), n = 1
# TGFBR2 = settings: read-out: apparent Kd, n = 1
# CDC42BPG = settings: read-out: apparent Kd; compound concentrations: 100 nM and 1000 nM (sheet 'Samples'), CATDS: 9.9615433098280207E-2; n = 1
# CIT = settings: read-out: apparent Kd; compound concentrations: 100 nM and 1000 nM (sheet 'Samples'), CATDS: 3.2542810657946203E-2; n = 1
# AXL = settings: read-out: apparent Kd; compound concentrations: 100 nM and 1000 nM (sheet 'Samples'), CATDS: 9.0934128648907098E-2; n = 1
# FRK = settings: read-out: apparent Kd; compound concentrations: 100 nM and 1000 nM (sheet 'Samples'), CATDS: 2.21362656072501E-2; n = 1
# FYN = settings: read-out: apparent Kd; compound concentrations: 100 nM and 1000 nM (sheet 'Samples'), CATDS: 2.0819366263931199E-2; n = 1
# [1] = compound concentrations:100 nM and 1000 nM (sheet 'Samples')
structure (smiles),measurement,setting,value
NS(=O)(=O)c1ccc(N/C=C2\C(=O)Nc3ccc4ncsc4c32)cc1 [GW297361X],potency estimated from few doses,"CDK2; compound concentrations: 100 nM and 1000 nM (sheet 'Samples'), CATDS: 7.9429171662671896E-2",232 nM
same,potency estimated from few doses,CDK9; CATDS: 3.67324795233104E-2,1040 nM
CCC(CC)(CC)n1cnc2c(N)ncnc21 [SKF-97620],potency estimated from few doses,EPHA1; CATDS: 3.2414414086750797E-2,828 nM
same,potency estimated from few doses,MTOR,220 nM
same,potency estimated from few doses,PIK3CG,658 nM
same,potency estimated from few doses,"ROCK1; compound concentrations: 100 nM and 1000 nM (sheet 'Samples'), CATDS: 2.49048423205754E-2",1780 nM
Cl.Cl.NC[C@H](CC1CCCCC1)NC(=O)c1ccc(-c2ccnc3[nH]ccc23)s1.NC[C@H](CC1CCCCC1)NC(=O)c1ccc(-c2ccnc3[nH]ccc23)s1 [GSK1581428A],potency estimated from few doses,CDC42BPA; [1],28.9 nM
same,potency estimated from few doses,PKN2; [1],452 nM
same,potency estimated from few doses,PRKG1; [1],41.4 nM
same,potency estimated from few doses,ROCK1; [1],29.2 nM
CN[C@H](C#Cc1c(F)ccc2c1/C(=C/c1[nH]ccc1OC)C(=O)N2)CO.Cl [RO0283049-001],potency estimated from few doses,"CDK2; compound concentrations: 100 nM and 1000 nM (sheet 'Samples'), CATDS: 2.1826327845386101E-2",1310 nM
COc1cc[nH]c1/C=C1\C(=O)Nc2ccc([N+](=O)[O-])c(N3CC[C@@H](O)C3)c21 [RO0504985-000],potency estimated from few doses,"CDK2; compound concentrations: 100 nM and 1000 nM (sheet 'Samples'), CATDS: 3.3217097054667903E-2",1280 nM
same,potency estimated from few doses,CDK9; CATDS: 3.1258790077652497E-2,1620 nM
same,potency estimated from few doses,PDGFRB; CATDS: 3.1166812666601599E-2,1640 nM
same,potency estimated from few doses,"TGFBR2; compound concentrations: 100 nM and 1000 nM (sheet 'Samples'), CATDS: 3.2384825488945002E-2",1410 nM
O=C1N=C(N[C@H](CO)c2ccccc2)S/C1=C\c1ccc2ncccc2c1 [RO4554339-000],potency estimated from few doses,"CDC42BPA; compound concentrations: 100 nM and 1000 nM (sheet 'Samples'), CATDS: 8.0851127030257999E-2",2180 nM
Cl.Cl.NCC(NC(=O)c1cc(-c2ccnc3[nH]ccc23)cs1)c1ccccc1.NCC(NC(=O)c1cc(-c2ccnc3[nH]ccc23)cs1)c1ccccc1 (centres unmarked) [GSK1229959A],potency estimated from few doses,"CDC42BPA; compound concentrations: 100 nM and 1000 nM (sheet 'Samples'), CATDS: 7.2504197887005906E-2",15.3 nM
same,potency estimated from few doses,CDC42BPG,8.8 nM
same,potency estimated from few doses,CDK9; CATDS: 1.9893156316103101E-2,801 nM
same,potency estimated from few doses,CIT,113 nM
same,potency estimated from few doses,"PKN2; compound concentrations: 100 nM and 1000 nM (sheet 'Samples'), CATDS: 3.5150417589149101E-2",88.5 nM
same,potency estimated from few doses,"PRKG1; compound concentrations: 100 nM and 1000 nM (sheet 'Samples'), CATDS: 9.38640843647673E-2",9.7 nM
same,potency estimated from few doses,"ROCK1; compound concentrations: 100 nM and 1000 nM (sheet 'Samples'), CATDS: 0.109953475811368",7.53 nM
CC(C)(CO)CNC(=O)c1ccc2c(c1)/C(=N/Nc1ccc(S(N)(=O)=O)cc1)C(=O)N2 [GW301784X],potency estimated from few doses,CDK2; [1],87.1 nM
same,potency estimated from few doses,TGFBR2; [1],822 nM
Cl.Nc1nc(-c2ccc3c(c2)C(=Cc2cc(Br)c(O)c(Br)c2)C(=O)N3)cs1 [GW407323A],potency estimated from few doses,"CDK2; compound concentrations: 100 nM and 1000 nM (sheet 'Samples'), CATDS: 3.5649543484101501E-2",720 nM
COc1cc2ncn(-c3cc(OCc4ccccc4S(C)(=O)=O)c(C#N)s3)c2cc1OC [GSK319347A],potency estimated from few doses,AXL,1240 nM
Cl.Oc1cccc(Nc2ccnc3cc(-c4ccncc4)ccc23)c1 [GW494601A],potency estimated from few doses,EPHA1; CATDS: 8.3232336419421196E-2,14.3 nM
same,potency estimated from few doses,FRK,843 nM
same,potency estimated from few doses,FYN,1150 nM
same,potency estimated from few doses,PDGFRB; CATDS: 1.9069305404636899E-2,1970 nM
same,potency estimated from few doses,"TGFBR2; compound concentrations: 100 nM and 1000 nM (sheet 'Samples'), CATDS: 0.14921911016535599",5.06 nM

# Reference: PMC11062922 (Nature Chemical Biology, 2023)
